In PubChem BioAssay (NCATS):
Results filed as inconclusive are left out. Unmarked numbers belong to inactive results. The call rests on the fitted dose curve; in most records, active means well fitted inhibition curve with a large enough effect; inconclusive means small, poorly fitted or top-dose-only effect; inactive means no such curve, though single readings can be large or run the other way. Square brackets hold non-standard residues; d marks the D form. Peptide text beside a SMILES is read from it. ξ: configuration not given here. ξPhe(βξ-Me) = CC(c1ccccc1)C(N)C(=O)O; GABA = NCCCC(=O)O

Target: Retinaldehyde dehydrogenase 3 (Homo sapiens) (UniProt P47895)
Experiment: qHTS for Inhibitors of the Aldehyde Dehydrogenase Family (ALDH1A3) Primary screen (AID 2061315);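 further: plate controls were DMSO vehicle for no effect and reference inhibitor for full effect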
Settings: ALDH inhibition qHTS; series mostly up to 56 µM; activity change, negative = inhibition: at the top concentration

Q: Which “activity change, negative = inhibition” value does the source give for `COc1cc2ncnc(Nc3ccc(F)c(Cl)c3)c2cc1OCCCN1CCOCC1` here?
A: 0.612%

Q: With `CC1(CO)CCCC2(C)C1C(OC(=O)c1ccccc1)C=C1C(=O)OCC12O` (stereo not given) as the compound, how does the “activity change, negative = inhibition” value read?
A: 0.6%

Q: `CC1[C@@H](O)[C@@H](O)C2[C@]3(C)C(C[C@H]4OC(=O)[C@H](O)[C@]1(O)[C@@]24C)C(C)(O)C[C@H](O)[C@H]3O` (stereo not given in full) was tested. Which “activity change, negative = inhibition” value did it give?
A: -17.7% [at 28 µM]

Q: With `C[C@@H]1CCC2C(C)(C)[C@H](O)CC[C@]2(C)[C@@]12Cc1c(O)cc3c(c1O2)CN([C@@H](CCC(=O)O)C(=O)O)C3=O` (stereo not given in full) as the compound, how does the “activity change, negative = inhibition” value read?
A: 1.63% [at 28 µM]

Q: `N#Cc1ccc(N2N=C3c4ccc(C(=O)O)cc4CC[C@@H]3[C@@H]2C2CCCC2)cc1Cl` was tested. Which “activity change, negative = inhibition” value did it give?
A: -5.36%

Q: Which “activity change, negative = inhibition” value does the source give for `Nc1nc(Cl)nc2c1ncn2C1OC(CO)C(O)C1F` (stereo not given) here?
A: -0.968%

Q: How did the “activity change, negative = inhibition” value turn out when `C[C@H]1CC[C@@H]2N(C1)C[C@@H]1[C@H]([C@@H](O)[C@H](O)[C@]3(O)[C@H]1C[C@@]14OC5(O)[C@@H](C[C@@H](O)[C@@H]31)[C@]4(C)CC[C@@H]5O)[C@]2(C)O` was run?
A: 0.119% [at 28 µM]

Q: For `CC(C)COc1ccc(CNC(=O)N(Cc2ccc(F)cc2)C2CCN(C)CC2)cc1`, which “activity change, negative = inhibition” value is on record?
A: -8.12%

Q: With `CC[C@]1(O)CC2CN(CCc3c([nH]c4ccccc34)[C@@](C(=O)OC)(c3cc4c(cc3OC)N(C=O)[C@H]3[C@@](O)(C(=O)OC)[C@H](OC(C)=O)[C@]5(CC)C=CCN6CC[C@]43[C@@H]65)C2)C1` (stereo not given in full) as the compound, how does the “activity change, negative = inhibition” value read?
A: -5.75%

Q: With `C=C(CCO)C(=O)OCC1OCC(OC(=O)C(=C)CCO[C@@H]2O[C@H](COC(=O)C(=C)CCO[C@@H]3O[C@H](CO)[C@@H](O)[C@H](O)[C@H]3O)[C@@H](O)[C@H](O)[C@H]2O)C(O)C1O` (stereo not given in full) as the compound, how does the “activity change, negative = inhibition” value read?
A: -2.72% [at 16.9 µM]

Q: Which “activity change, negative = inhibition” value does the source give for `CC1NC(=O)CCCNC(=O)C(Cc2c[nH]c3ccccc23)NC(=O)C(C)NC(=O)C(C(C)C)NC(=O)C(C(C)c2ccccc2)NC(=O)C(C(C)C)NC1=O` (stereo not drawn) (cyclo([GABA]AV[ξPhe(βξ-Me)]VAW); configuration not given here) here?
A: 6.64% [at 16.9 µM]

Q: `C/C=C/C=C/C=C/C(=O)N(C)C(C(=O)NC(C)C(=O)N1CCCC1C(N)=O)C(C)C` (stereo not given) was tested. Which “activity change, negative = inhibition” value did it give?
A: -10.7% [at 28 µM]

Q: With `O=C(O)/C=C/c1ccc2occc2c1O[C@@H]1O[C@H](CO)[C@@H](O)[C@H](O)[C@H]1O` as the compound, how does the “activity change, negative = inhibition” value read?
A: -25.1%

Q: `C[C@@H]1CC[C@]2(C(=O)O)CC[C@]3(C)C(=CCC4[C@@]5(C)C[C@@H](O)[C@H](O)[C@@](C)(CO)C5CC[C@]43C)C2[C@]1(C)O` (stereo not given in full) was tested. Which “activity change, negative = inhibition” value did it give?
A: -5.74% [at 28 µM]

Q: With `C[C@]1(O)CC[C@@H]2C(C(=O)O)=CO[C@@H](O[C@@H]3O[C@H](COC(=O)/C=C/c4ccc(O)c(O)c4)[C@@H](O)[C@H](O)[C@H]3O)[C@@H]21` as the compound, how does the “activity change, negative = inhibition” value read?
A: -13.1% [at 28 µM]

Q: For `O=C(/C=C/c1ccc(O)cc1)OC[C@H]1O[C@@H](OC(=O)/C=C/c2ccccc2)[C@H](O)[C@@H](O)[C@@H]1O`, which “activity change, negative = inhibition” value is on record?
A: -3.95% [at 28 µM]

Q: With `Cc1ccc(N2CCN(S(=O)(=O)N3CCCCC3)CC2)c(C)c1` as the compound, how does the “activity change, negative = inhibition” value read?
A: -3.79%

Q: With `CC(O)C(C)n1ncn(-c2ccc(N3CCN(c4ccc(OCC5COC(Cn6cncn6)(c6ccc(Cl)cc6Cl)O5)cc4)CC3)cc2)c1=O` (stereo not given) as the compound, how does the “activity change, negative = inhibition” value read?
A: -13.3%

Q: With `COc1ccc(OC2OC(CO[C@@H]3O[C@@H](C)[C@H](O)[C@@H](O)[C@H]3O)C(O)C(O)C2O)cc1OC` (stereo not given in full) as the compound, how does the “activity change, negative = inhibition” value read?
A: -5.31% [at 28 µM]

Q: Which “activity change, negative = inhibition” value does the source give for `Cc1ccn(-c2cc(Cl)ccc2[C@@H](Oc2cc(-c3ccc(C[C@H](N)C(=O)O)cc3)nc(N)n2)C(F)(F)F)n1` here?
A: 36.1%

Q: With `Cc1ccccc1NC(=O)Nc1ccc(CC(=O)N(C)[C@@H](CC(C)C)C(=O)NCC[C@H](NC(=O)[C@@H]2CCCN2S(=O)(=O)c2cc(Cl)cc(Cl)c2)C(=O)O)cc1` as the compound, how does the “activity change, negative = inhibition” value read?
A: -2.94% [at 28 µM]

Q: How did the “activity change, negative = inhibition” value turn out when `COC(=O)C1C(O)CCC2CN3CCc4c([nH]c5ccccc45)C3CC21` (stereo not given) was run?
A: 12.6%

Q: Which “activity change, negative = inhibition” value does the source give for `CC(=O)OC1C(O)CC2(C)C(CCC3(C)C2CC=C2C4C5(CCC(CO[C@@H]6O[C@H](CO)[C@@H](O)[C@H](O)[C@H]6O)(OC5=O)C4(C)O)C(O)CC23C)C1(C)C` (stereo not given in full) here?
A: -0.624% [at 16.9 µM]

Q: With `COC(=O)[C@]12C(=O)C(C)=C(O)[C@@]1(C)C(C)=CC1[C@@]34CC[C@@H](OC(C)=O)C(C)(C)C3[C@H](C[C@]12C)OC4=O` (stereo not given in full) as the compound, how does the “activity change, negative = inhibition” value read?
A: -4.22% [at 28 µM]

Q: Which “activity change, negative = inhibition” value does the source give for `CC(C)=CCC(O)/C(C)=C/CO[C@@H]1O[C@H](CO)[C@@H](O)[C@H](O)[C@H]1O` (stereo not given in full) here?
A: -2%

Q: With `CC1CC(C(O)C(C)(C)O)OC2CC3(C)C4(C)CCC5C(C)(C)C(=O)CCC5(C)C4CCC3(O)C12O` (stereo not given) as the compound, how does the “activity change, negative = inhibition” value read?
A: 17.4% [at 28 µM]

Q: Which “activity change, negative = inhibition” value does the source give for `O=C1NC2CCCCN2C12CCN(CCCN1c3ccccc3CCc3ccc(Cl)cc31)CC2` (stereo not given) here?
A: -3.57%

Q: How did the activity change, negative = inhibition turn out when `C[C@@H]1O[C@@H](O[C@@H]2[C@@H](O[C@@H]3O[C@@H](C)[C@H](O[C@@H]4OC[C@H](O)[C@H](O[C@@H]5OC[C@@H](O)[C@H](O)[C@H]5O)[C@H]4O)[C@@H](O[C@@H]4OC[C@](O)(CO)[C@H]4O)[C@H]3O)[C@H](OC(=O)[C@]34CCC(C)(C)C[C@H]3C3=CCC5[C@@]6(C)C[C@H](O)[C@H](O[C@@H]7O[C@H](CO[C@@H]8OC[C@H](O)[C@H](O)[C@H]8O)[C@@H](O)[C@H](O)[C@H]7O)C(C)(C)C6CC[C@@]5(C)[C@]3(C)C[C@H]4O)OC[C@H]2O)[C@H](O)[C@H](O)[C@H]1O` (stereo not given in full) was run?
A: 8.86% [at 11.2 µM]

Q: `COc1ccc2c3c1O[C@H]1C[C@@H](O)C=C[C@@]31CCN(C)C2` was tested. Which “activity change, negative = inhibition” value did it give?
A: -13%

Q: For `C=C1CCC[C@]2(C)CC[C@@](O)(C(=C)C(=O)O)C[C@@H]12`, which “activity change, negative = inhibition” value is on record?
A: 4.84%

Q: With `Cc1ccccc1N1CCN(S(=O)(=O)C[C@]23CC[C@H](C[C@@H]2NC(=O)[C@@H](N)CCS(C)(=O)=O)C3(C)C)CC1` as the compound, how does the “activity change, negative = inhibition” value read?
A: -1.08%

Q: How did the “activity change, negative = inhibition” value turn out when `C=CC1(C)CC(O)C(C(=C)C(=O)OC)C(O)C1C(=C)CO` (stereo not given) was run?
A: 15.2%

Q: `CCOC(=O)C(CCc1ccccc1)NC(C)C(=O)N1C(=O)N(C)CC1C(=O)O` (stereo not given) was tested. Which “activity change, negative = inhibition” value did it give?
A: -13.5%

Q: With `O=C(/C=C/c1ccc(O)cc1)OC[C@H]1O[C@@H](O/C(=C\c2ccccc2)C(=O)O)[C@H](O)[C@@H](O)[C@@H]1O` as the compound, how does the “activity change, negative = inhibition” value read?
A: 6.08% [at 28 µM]

Q: With `O=C(Nc1ccc(Cl)cc1F)c1ccccc1O` as the compound, how does the “activity change, negative = inhibition” value read?
A: -19.7%

Q: How did the “activity change, negative = inhibition” value turn out when `O=C(CCc1ccccc1)N1CCC(O)(Cn2cnc3cc(Cl)ccc3c2=O)CC1` was run?
A: -21.3%

Q: With `COc1cc(/C=C/C(=O)OC2CC3CCC2(C)C3(C)C)ccc1O` (stereo not given) as the compound, how does the “activity change, negative = inhibition” value read?
A: -20.9%

Q: For `CC1(C)CCCC2(C)C3=C(C(=O)OC3O)C(O)CC12` (stereo not given), which “activity change, negative = inhibition” value is on record?
A: -10.8%

Q: With `CC(C)C[C@@H]1NC(=O)[C@@H]2C[C@@]34C[C@@H]5[C@@]6(C)CCCC(C)(C)C6CC[C@@]5(C)N(c5ccccc53)[C@H]4N2C1=O` (stereo not given in full) as the compound, how does the “activity change, negative = inhibition” value read?
A: 0.0356% [at 28 µM]

Q: For `C[C@H]1CC[C@H]2[C@@H](C=C[C@@](C)(O)[C@]2(C)C(=O)CCO)C1`, which “activity change, negative = inhibition” value is on record?
A: 4.93%
